Pf growth 96h: inhibits malaria parasite growth, 96 h. 320,000 compounds, 6.9% hits. Potency, µM (titrated, usually from 28.7 µM), most hits filed as inhibitors. P. falciparum luciferase reporter growth, 96 h
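Two-generation exposure (96 h) targets delayed-death phenotype. Reporter parasites carrying integrated firefly luciferase, in red cells at 2% hematocrit and 0.05% parasitemia final, kept at 37 C, 5% CO2; luminescence loss indicates inhibition.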
Pf growth 48h: P. falciparum growth inhibition at 48 hours (one generation); P. falciparum luciferase growth in erythrocytes, 48 h; Potency, µM (doses to about 28.7 µM), actives largely listed as inhibitors; 310,000 compounds, 5.9% hits; AID 504832
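First compound was added to culture medium, then infected red cells at 0.1% parasitemia and 2% hematocrit (final). After incubation at 37 C under 5% CO2, luciferase detection reagent was dispensed and light output recorded.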
Sm TGR block: inhibitors of Schistosoma mansoni thioredoxin glutathione reductase. Q962Y6. purified TGR, DTNB reduction, TNB absorbance 405 nm. Potency, µM (titrated, usually from 114 µM), actives largely listed as inhibitors. 360,000 compounds, 3% hits. AID 485364; further: nearly all actives have a fitted effect of over 60% in size
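First, TGR (20 nM dispensed) and NADPH were mixed with compound. Second, a 15 min room-temperature incubation followed. Third, further NADPH and then DTNB were added to start the reaction. Finally, TNB absorbance was monitored kinetically.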
Giardia FBPA inh: Giardia lamblia aldolase inhibition. 290,000 compounds, 0.71% hits. purified Giardia FBPA. Potency, µM (series often up to 59.6 µM), usual class: inhibitors. A8B2U2; further: nearly all actives have a fitted effect of over 55% in size
Target sequence (A8B2U2 whole entry, looked up): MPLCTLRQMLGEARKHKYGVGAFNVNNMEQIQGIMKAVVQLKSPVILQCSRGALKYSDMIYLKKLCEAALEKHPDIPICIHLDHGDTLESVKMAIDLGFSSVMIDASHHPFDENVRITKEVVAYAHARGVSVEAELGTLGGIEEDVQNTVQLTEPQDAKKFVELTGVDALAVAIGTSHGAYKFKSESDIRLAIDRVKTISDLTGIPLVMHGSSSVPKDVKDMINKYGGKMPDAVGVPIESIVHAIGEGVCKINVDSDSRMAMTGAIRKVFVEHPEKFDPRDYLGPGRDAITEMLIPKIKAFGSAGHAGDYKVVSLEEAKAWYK
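Giardia FBPA (40 nM reagent) was preincubated 10 min at RT with compound (up to 57.5 uM final), then substrate plus GAPDH/TPI/NAD/arsenate coupling system with diaphorase/resazurin was added; resorufin fluorescence (525/598 nm) was read after 20 min.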
HCMV antiviral: human cytomegalovirus inhibition; activity change, negative = inhibition, % at 57.5 µM; 410,000 compounds, 4.5% hits; AID 1259415; HFF cells, HCMV-luciferase reporter, 72 h; hits give low values; in the data active means activity change below about -60%; inconclusive means no clear call, values can overlap the other calls; inactive means above about -39%
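Cell-based, HFFs, 1000 cells/well, 16 h 37C; cpds in DMSO + HCMV-luc, MOI 1 PFU/cell; 72 h 37C; OneGlo luminescence after 5 min RT; norm. to buffer vs Salinomycin 10uM.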
Numbers stand for hits; 0 = inactive; ? = inconclusive; - = no result given; [ ] = another dose, or the depositor's remark. Compounds with a hit are over-represented: about 14% of the library has one in this group of screens. Unless noted, the call rests on the fitted dose curve; in most records, active means well fitted curve in the direction sought with a large enough effect; inconclusive means small, poorly fitted or top-dose-only effect, or another doubt; inactive means no such curve, though single readings can be large; an effect the other way counts as inactive or inconclusive.

SMILES	Pf growth 96h	Pf growth 48h	Sm TGR block	Giardia FBPA inh	HCMV antiviral
COc1ccc(CCN(C)Cc2ccc(OCc3ccccc3)c(OC)c2)cc1OC	?	?	0	?	0
Cc1ccc(S(=O)(=O)N2CCOCC2)cc1C(=O)OCCOc1cccc(Cl)c1	10µM	?	0	-	?
CCC(=O)OCC(=O)C1(OC(=O)CC)[C@H](C)C[C@H]2[C@H]3[C@H]([C@@H](O)C[C@@]21C)[C@@]1(C)C=CC(=O)C=C1C[C@H]3Cl (some centres undefined)	0	?	0	-	0
CCOC(=O)N1CCN(C(=O)c2ccc(CS(=O)(=O)c3ccc(OC)cc3)o2)CC1	0	0	?	0	0
CCN(CC)c1ccc(NC(=O)c2ccccc2)cc1S(=O)(=O)Nc1ccccc1OC	?	1.47µM	0	0	0
CC(C)CCn1c(N2CCC(C(N)=O)CC2)nc2c1c(=O)[nH]c(=O)n2C	?	-	0[11.4 µM]	0	-94
CNC(=O)C[C@H]1C(=O)N(c2ccc(OC)cc2)C[C@@H]1C	-	-	-	-	0
CCOC(=O)c1c(C)[nH]c(CCC(=O)NCCCN2CCN(c3cc(Cl)ccc3C)CC2)c1C	-	-	0	-	-96.6
CC(=O)O[C@H]1C(=O)[C@@]2(C)C([C@H](OC(=O)c3ccccc3)[C@]3(O)C[C@H](OC(=O)[C@H](O)[C@@H](NC(=O)c4ccccc4)c4ccccc4)C(C)=C1C3(C)C)[C@]1(OC(C)=O)CO[C@@H]1C[C@@H]2O (some centres undefined)	-	-	-	0	-
Cc1ccc(C(c2c(O)nc3n(c2=O)CCS3)c2c(O)nc3n(c2=O)CCS3)cc1	0	0	2.82µM	0	0
COc1ccc(N(CC(=O)Nc2cccc(Cl)c2)S(=O)(=O)c2c(C)[nH]c(=O)[nH]c2=O)cc1	-	-	0	-	0
CCn1c(SCC(=O)N2CCc3ccccc32)nnc1-c1ccncc1	0	0	0	0	0
CCCNC(=O)c1cc(S(=O)(=O)N2CCc3ccccc32)cn1C	0	0	0	0	?
COc1ccc(C(=O)N2CCN(Cc3ccccc3[N+](=O)[O-])CC2)cc1	0	0	0	?	0
Cc1ccc(CNC(=O)CNC(=S)N(Cc2ccccc2)Cc2cccnc2)cc1	?	0	0	0	0
Cc1cccc(Nc2cc(=O)n(C)c(=O)n2C)c1	-	-	-	-	0
Cc1cc(NN=Cc2ccccn2)nc2ccccc12	-	-	-	-	-100.2
COc1ccc(-c2nc(-c3ccccn3)no2)cc1	0	0	0	0	-94
CCOC(=O)CSC1=Nc2ccccc2C2=NC(CC(=O)NCc3ccc(OC)cc3)C(=O)N12 (centres undefined)	-	6.6µM	0	0	0
CCN(CC)CCN1C(=O)C(O)=C(C(=O)c2cccs2)C1c1ccccn1 (centres undefined)	0	-	?	?	0
Cn1cnnc1SCC(=O)Nc1ccc(OC(F)F)cc1	0	13.1µM	0	0	0
O=C(NC1CCCCCC1)C1c2ccccc2C(=O)N1CCCN1CCOCC1 (centres undefined)	13µM	0	0	0	0
O=C(Nc1c(C(=O)c2ccccc2)oc2ccccc12)c1cc(-c2ccccc2O)n[nH]1	0.66µM	1.5µM	0	0	0
CC(C)(C)S(=O)N1C[C@@H]2CC(=O)C(c3ccccc3)=C2[C@H]1CCO (some centres undefined)	-	-	-	-	0
O=C(Nc1ccncc1)c1cccc(S(=O)(=O)N2CCc3ccccc32)c1	?	10.4µM	0	-	-77.4
SMILES	Pf growth 96h	Pf growth 48h	Sm TGR block	Giardia FBPA inh	HCMV antiviral
CC(NC(=O)c1ccc2c(c1)sc1nc(-c3ccccc3)cn12)C12CC3CC(CC(C3)C1)C2 (centres undefined)	-	-	0	-	-
CCCCN(C(=O)c1cccc(S(=O)(=O)N2CCCCC2)c1)C1CCS(=O)(=O)C1 (centres undefined)	?	0	0	0	0
COc1cc(C(=O)Nc2ccccc2-c2nc(-c3ccccc3)no2)cc(OC)c1OC	-	-	0	-	0
CCC(C)NC(=O)CSc1nc2ccccc2c(=O)n1Cc1ccc(OC)cc1 (centres undefined)	1.7µM	-	0	0	0
CC(Oc1ccccc1)C(=O)Nc1nnc2n1CCS2 (centres undefined)	-	-	0	-	0
COc1ccc(NC(=O)Cc2ccsc2)cc1S(=O)(=O)N1CCOCC1	?	?	0	-	0
Cc1nn(C)cc1C(=O)Nc1c(C)nn(Cc2ccccc2Cl)c1C	?	0	0	0	-80
COC(=O)c1ccc[n+](CC(=O)Nc2ccc(OC(F)F)cc2)c1	0	0	0	0	0
CC(=O)Nc1ccc(NC(=O)C(NC(=O)C2CCC(C)CC2)C(C)C)cc1 (centres undefined)	-	-	0	-	0
O=C(c1ccc(Cl)c(S(=O)(=O)NCc2cccnc2)c1)N1CCCC1	0	0	0	-	0
COc1ccc(CN2CCOCCOCCN(Cc3ccc(OC)cc3)CCOCCOCC2)cc1	?	13µM	0	0	0
NS(=O)(=O)c1ccc(CNC(=S)Nc2ccc(Cl)c(Cl)c2)cc1	0	0	0	0	-73.7
Cc1cc(NC(=O)CSc2nc(C(C)C)nc3c2c(=O)n(C)c(=O)n3C)no1	?	?	0	0	0
C=CCN(CC=C)C(=O)c1cccc(S(=O)(=O)N2c3ccccc3CC2C)c1 (centres undefined)	?	2.33µM	0	0	0
CCOc1ccccc1OCCCC(=O)N(CC)CC(=O)Nc1c(F)cccc1F	0	0	0	-	0
CCCCc1cc(=O)oc2cc(C)cc(OCC(=O)NCC3CCC(C(=O)O)CC3)c12 (centres undefined)	?	?	0	0	0
Clc1ccc(C2=Nc3cc(Cl)ccc3OC2)cc1	0	0	0	0	0
CS(=O)(=O)N(CC(=O)NCCC1=CCCCC1)c1ccc2c(c1)OCO2	0	4.15µM	0	0	?
NC(=O)c1nn2c(C(F)(F)F)cc(-c3ccccc3)nc2c1Br	?	0	0	0	0
COc1ccc(Cn2nnnc2C(c2cc3ccc(OC)cc3[nH]c2=O)N2CCCCCC2)cc1 (centres undefined)	0	9.3µM	18µM	0	0
COC(=O)N1CCC2(CCCN(Cc3nccs3)C2)CC1	-	-	-	0	-
CCCCC/C=C\C/C=C\C/C=C\C/C=C\CCCCCC(N)=O	-	-	-	0	-
CSc1cccc(NC(=O)CNC(=O)C2CCCCC2)c1	0	0	0	-	0
CC(=O)/C(=C\N(C)C)Sc1ccc(Cl)cc1	?	?	?	0	0
COc1cc2c(cc1OC)CN(CC(=O)Nc1ccccc1C(=O)NCc1ccccc1)CC2	2.9µM	17µM	0	0	0
SMILES	Pf growth 96h	Pf growth 48h	Sm TGR block	Giardia FBPA inh	HCMV antiviral
Cc1c(C)n2c(SCC(=O)N3CCN(c4ccccc4)CC3)nnc2[nH]c1=O	?	3.29µM	0	-	0
c1ccc(CNc2c(-c3cccc(SC4CCCCC4)c3)nc3ccccn23)cc1	-	-	-	-	0
c1ccc(Oc2nc(-c3ccccn3)nc3ccccc23)cc1	1.3µM	1.7µM	0	0	?
Cc1noc(C)c1COc1ccccc1C(=O)NCc1ccco1	?	?	0	-	0
O=C(CSc1ccc(Cl)cc1)Nc1ccccc1N1CCN(C(=O)c2ccc(Cl)cc2)CC1	?	4.1µM	0	0	0
CN1CCN(S(=O)(=O)c2ccc(NC(=O)Nc3cccc(Cl)c3)cc2)CC1	0	2.94µM	0	0	0
COC(=O)c1sc(S(=O)(=O)N2CCCCC2C)c(C(=O)OC)c1C (centres undefined)	?	?	0	-	0
CCCC1C2CN(C(C)C)CC=C2C(C#N)=C(N)C1(C#N)C#N (centres undefined)	0	0	18µM	?	0
Cc1ccc2[nH]c(=O)c(CN(Cc3ccc4c(c3)OCO4)Cc3nnnn3Cc3ccco3)cc2c1	-	?	?	0	0
c1ccc(CN2CCN(c3nc(-c4ccccc4)nc(-n4ccnc4)n3)CC2)cc1	0	3.7µM	0	0	-
